Screen size: about 330,000 compounds; about 5,800 (1.8%) were called active. No stated cut-off is given here; in the data, active means inhibition mostly above about 38% (no sharp cut-off); inactive means mostly below about 40%. The list comes from a sample in which actives are over-represented; it also holds similar structures and randomly drawn compounds.
target: Orexin/Hypocretin receptor type 1 (Homo sapiens) (UniProt O43613); experiment: blocks the human orexin 1 receptor (AID 485270); conditions: OX1R-expressing cells, FRET antagonist read-out; at 6.6 µM; hits give high values;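 further: 0% = agonist challenge alone and 100% = reference antagonist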
Sequence (O43613 whole entry, looked up): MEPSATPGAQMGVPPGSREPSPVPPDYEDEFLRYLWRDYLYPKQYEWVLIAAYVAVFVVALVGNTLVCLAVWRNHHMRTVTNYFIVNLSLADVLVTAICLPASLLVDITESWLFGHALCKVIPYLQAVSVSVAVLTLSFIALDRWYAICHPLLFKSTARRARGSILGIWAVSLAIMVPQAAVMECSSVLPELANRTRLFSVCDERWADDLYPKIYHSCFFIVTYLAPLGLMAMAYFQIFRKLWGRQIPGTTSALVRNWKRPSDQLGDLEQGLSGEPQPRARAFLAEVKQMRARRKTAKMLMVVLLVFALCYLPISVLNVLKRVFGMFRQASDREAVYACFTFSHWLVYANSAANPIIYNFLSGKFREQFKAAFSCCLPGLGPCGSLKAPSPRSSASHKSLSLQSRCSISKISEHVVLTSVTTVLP

inhibition, inactive:
CC[C@]12c3[nH]c4cc(CCC(=O)N(C)C)ccc4c3CCN1C(=O)[C@@H](CC(=O)NCCCN(C)C)C[C@@H]2C(=O)N1CCN(C(=O)c2ccco2)CC1 -2.47%, Cc1cc(NC(=O)COc2ccc([N+](=O)[O-])cc2)no1 3.47%, CN(Cc1ccccc1)C(=O)COC(=O)/C=C/c1ccc2c(c1)OCO2 4.7%, COc1ccc(/C=C/C(=O)OCC(=O)NC2CCCCCC2)cc1OC 5.65%, O=C(O)c1ccccc1CSc1nc2ccccc2s1 5.76%, COC(=O)c1sccc1NC(=O)COc1ccc(Cl)cc1 19.5%, CCC1(CC)Cc2ccccc2-c2nc3ccccc3c(=O)n21 8.19%, CC1CCCCC12NC(=O)N(CC(=O)OCc1c(F)cccc1Cl)C2=O (stereo not drawn) 11.8%, Cc1cccc(N2O[C@H]3C=CC2CCCC3)n1 3.41%, COc1cc(C(=O)NC2CCN(C)CC2)ccc1Nc1ncc2c(n1)N(C1CCC(O)CC1)CCC(=O)N2C (stereo not drawn) 5.47%, O=C(CCc1ccc(S(=O)(=O)N2CCOCC2)cc1)OCC(=O)c1ccc(Br)cc1 4.77%, CCN(CC)C(=O)[C@H]1CC(CC(=O)NCc2ccco2)C(=O)N2CCc3c([nH]c4ccccc34)[C@]12C (stereo partly drawn) 6.65%, O=C(Cn1cnc2cc([N+](=O)[O-])ccc2c1=O)NC(=O)NCc1ccccc1 23.1%, COc1ccc(CNc2nc3c(c(=O)[nH]c(=O)n3C)n2Cc2ccccc2)cc1 -5.7%, CC(C)N(C(=O)[C@H]1C[C@H](CC(=O)NC(C)(C)C)C(=O)N2CCc3c([nH]c4ccc(Cl)cc34)[C@]12C)C(C)C 8.54%, CN(C(=O)c1cccc(NC(=O)C2CCN(C(=O)OC(C)(C)C)CC2)c1)C1CCC1 5.08%, CCOC(=O)c1cccc(NC(=O)CN(c2ccc(C)cc2)S(=O)(=O)c2c(C)noc2C)c1 68.3%, Cc1ccc(C)c(-c2nnc(NC(=O)CS(=O)(=O)c3ccccc3)o2)c1 12.7%, O=C(OCc1ccc([N+](=O)[O-])cc1)c1ccccn1 5.7%, O=C(Cc1ccccc1)NNS(=O)(=O)c1ccc([N+](=O)[O-])cc1 42%, Clc1ccccc1SCc1nc2ccccc2[nH]1 24.1%, COc1ccccc1N1CCN(S(=O)(=O)c2ccc(Cl)cc2)CC1 4.56%, COc1ccc2sc(-c3ccc(S(C)(=O)=O)cc3)c(-c3ccc(C(N)=O)cc3)c2c1 8.78%, c1ccc(-c2nnc(SCc3nc4ccccc4[nH]3)o2)cc1 16.7%, Cc1ccc(-n2c(C)cc(C(=O)CSc3nnc4ccccn34)c2C)cc1 12.3%, COc1ccc(Br)cc1CN(C)C(=O)C1CC(=O)N(C2CCCC2)C1 (stereo not drawn) 8.23%, CCCCCCSc1ccc(-c2nc3ccc(Cl)cn3c2NCc2ccccc2)cc1 12.3%, COc1ccc(NC(=O)Nc2ccc3c(c2)C(=O)N([C@H](C)CO)C[C@H](C)[C@@H](CN(C)C(=O)Nc2ccc4c(c2)OCO4)O3)cc1 8.87%, COc1cc(OC)cc(-c2c(C#Cc3ccsc3)c3cc(-c4ccc(OC)cc4F)ccc3n2C)c1 9.29%, CC(OC(=O)c1ccc([N+](=O)[O-])cc1)C(=O)NCC1CCCCC1 (stereo not drawn) 18.2%, Cc1ccc(/C=N/NC(=O)c2cc3ccccc3cc2O)o1 22.1%, COc1cc(C=NNC(=O)c2cccnc2)ccc1OC(=O)c1ccccc1F 8.6%, Cc1ccc(C(=O)Nc2ccccc2-c2ccccc2)cc1S(=O)(=O)Nc1ccccc1 5.71%, COc1ccc(OC)c(NC(=O)COC(=O)Cc2ccsc2)c1 5.5%, C=CC[C@@H](CC(=O)N[C@@H](CO)Cc1ccccc1)C(=O)N[C@H](COC(=O)[C@H](CC=C)CC(=O)OC(C)(C)C)Cc1ccccc1 3.4%, Cc1ccc(CNC(=O)c2ccc3c(c2)S(=O)(=O)c2ccccc2C3=O)cc1 61.7%, CCc1nnc(NC(=O)CSCc2cc(=O)n3cc(C)sc3n2)s1 8.1%, Cc1cc(C(C)(C)C)oc1C(=O)N(CC(=O)NC1CCCC1)Cc1ccc(Cl)cc1 22.5%, Cc1ccc(S(=O)(=O)Nc2ccc3c(c2)C(=O)N([C@H](C)CO)C[C@@H](C)[C@@H](CN(C)C(=O)Nc2cccc4ccccc24)O3)cc1 2.14%, COc1ccc(NC(=O)c2ccccc2[N+](=O)[O-])cc1OC 10.8%, C[C@H]1CN([C@@H](C)CO)C(=O)Cc2cc(NC(=O)Cc3ccccc3)ccc2O[C@H]1CN(C)S(=O)(=O)c1cccs1 8.68%, CC(NC(=O)COC(=O)c1ccc2ccccc2n1)c1ccccc1 (stereo not drawn) 15.5%, CCN(CC(=O)Nc1c(F)cccc1F)C(=O)c1ccc(Sc2nncn2C)c([N+](=O)[O-])c1 37%, COc1ccc(-c2c(C)cc3oc(=O)cc(-c4ccccc4)c3c2C)cc1C=O 4.68%, CC(C)(C)OC(=O)C[C@@H]1C/C=C\C[C@@H](CC(=O)N(CCO)Cc2ccccc2)C(=O)N[C@H](Cc2ccccc2)COC1=O 13.4%, Fc1ccccc1/C=N/n1c(-c2cccnc2)n[nH]c1=S 11.6%, Cc1ccc(NC(=O)CN(C)CC(=O)Nc2cccc(F)c2)cc1[N+](=O)[O-] 30%, C[C@H](NC(=O)c1ccccc1Cl)C(=O)OCC(=O)N1CCN(c2ccccc2)CC1 3.17%, Cc1ccc(C(=O)O/N=C(\N)c2ccccn2)cc1Cl 14.1%, COC(=O)c1sccc1NS(=O)(=O)c1ccc(F)cc1F -2.44%, COCCn1c(C)cc(C(=O)CN2c3cccc4cccc(c34)S2(=O)=O)c1C 24.1%, COc1ccc(NC(=O)C2CCCN(S(=O)(=O)c3cccc4cccnc34)C2)cc1 (stereo not drawn) 4.36%, O=C(C[C@@H]1C/C=C\CCC(=O)OC[C@@H]2CCCN2C1=O)NCCO 4.18%, CC(O)CNCCOc1cccc(Oc2ccccc2)c1 (stereo not drawn) 3.22%, CC(=O)c1cccc(NC(=O)C2CCCN(S(=O)(=O)c3cccc4nonc34)C2)c1 (stereo not drawn) 24.2%, COc1ccc(-c2nc3cc(C)ccn3c2NC2CCCCC2)cc1SC1CCCCC1 11.5%, Cc1cccc(N=Nc2c(C)[nH]n(-c3ccccc3)c2=O)c1 6.48%, Cc1ccc(C(=O)NNC(=O)c2ccc3c(c2)OCCO3)cc1 8.1%, O=C(NCc1ccco1)C1CCCN(S(=O)(=O)c2ccccc2)C1 (stereo not drawn) 22.4%, O=C1NC(Cc2ccc(O)cc2)c2nc3ccc(Cl)cc3c(=O)n2-c2ccccc21 (stereo not drawn) 6.78%, CN(c1ccccc1)S(=O)(=O)c1cc(C(=O)N2CCN(c3ncccn3)CC2)ccc1Cl 4.83%, CC(=O)C(CC(=O)N1CCCC1)C(=O)Nc1ccc(Cl)cc1 (stereo not drawn) -2.02%, Cc1cnc(NC(=O)c2ccccn2)s1 14.3%, COc1cc(OC)cc(-c2cc3ccc(F)cc3cn2)c1 18.6%, COc1ccc(N(C)S(=O)(=O)c2cccc3nsnc23)cc1 33.6%, Cc1ccc(NC(=S)N2CCCC(c3ccccc3)=N2)cc1 14.4%, CCCCOc1ccc(N(CC(=O)NC(C)C)C(=O)CCC(=O)Nc2ccccn2)cc1 4.64%, O=C(CSc1ncnc2sccc12)NC1CCS(=O)(=O)C1 (stereo not drawn) 4.8%, CC[C@]1(C(=O)OC)[C@H]2C(=O)N(C)C(=O)[C@H]2[C@H]2CN(C)C(=NCc3ccccc3)N21 2.73%, O=C(Nc1ccc2nc3n(c(=O)c2c1)CCCC3)c1ccc(Cl)nc1 4.47%

inhibition, active:
COc1ccc(NC(=O)Nc2cccc3cccnc23)cc1 40%, Cc1ccccc1S(=O)(=O)N1[C@@H](c2cccc(Cl)c2)C(C(=O)O)=CC[C@H]1c1ccc(Cl)cc1 90.2%, CC1(C)CN(c2ccc(-c3ccnc4ncnn34)cc2)C1=O 41.3%, COc1ccc2[nH]c(=O)c(CNc3ccc(C)c(C)c3)cc2c1 108%, COc1ccc(C(=O)NC2CC(C)(C)Cc3c2cnn3-c2ccccc2C)o1 (stereo not drawn) 71.7%, CC(=O)Nc1ccc(Nc2c([N+](=O)[O-])cc(S(C)(=O)=O)cc2[N+](=O)[O-])cc1 98%, O=C(OCC(=O)N1CCN(c2ccccc2)CC1)c1ccc([N+](=O)[O-])s1 42.6%, COc1ccc(CCNC(=O)/C(C#N)=C2\N=C(NC(=O)c3cccs3)c3ccccc32)cc1 110%, Cc1ccc(C(=O)N2CCCC(c3ccccc3)=N2)cc1 64.4%, O=C(Oc1ccccc1C(=S)N1CCCCC1)c1cc([N+](=O)[O-])cc([N+](=O)[O-])c1 123%, O=C(Nc1nccs1)C1CCCN1S(=O)(=O)c1cccc2cccnc12 (stereo not drawn) 47.1%, CC(C)N(Cc1ccccc1)C(=O)COC(=O)c1ccccc1SCC(=O)N1CCCC1 60.6%, COc1cc(Cl)ccc1OCc1cc(C(=O)N(C)CCc2c(C)n[nH]c2C)no1 71.9%, O=[N+]([O-])c1ncc(Br)cc1Nc1ccccc1 54.1%, CN1CN(C)c2ccc([N+](=O)[O-])c3cccc1c23 44.5%, Cn1cnnc1Sc1ccc(S(C)(=O)=O)cc1[N+](=O)[O-] 95.8%, O=C(Nc1ccc(Br)cn1)c1ccc([N+](=O)[O-])o1 64.5%, COc1cccc(N=c2oc3c(C)ncc(CO)c3cc2C(N)=O)c1 84.6%

Reference: PubChem BioAssay AID485270 (The Scripps Research Institute Molecular Screening Center, 2010)
